Test results published in the supplement of paper PMC12350171.
Structures can show the parent of a compound that is named as a salt.

Tests used:
Conditions in all cases: 20 µM
[1] = system: Salmonella enterica typhimurium; test: growth AUC normalised to DMSO control (fraction of control); higher = less growth inhibition, active = hit call of the paper
In short: (§1)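 After two anaerobic passages, pathogens were added at a starting OD578 of 0.01 to pre-reduced mGAM plates holding compound at 20 μM with 1% DMSO; hemin and NAD were supplemented for Haemophilus parainfluenzae. Sealed with breathable membranes, plates were read at OD578 hourly for 24 h, in three biological replicates. The trapezoidal rule, applied up to the exponential-to-stationary transition, gave the growth-curve AUC, which was normalised to DMSO controls on the same plate.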

Shigella flexneri = test: as above
In short: as §1

Vibrio cholerae = test: as above
In short: as §1

[2] = system: Yersinia pseudotuberculosis; test: as above
In short: as §1

P. vulgatus RND KO = test: growth AUC normalised to DMSO control (median) (fraction of control); higher = less growth inhibition, active = hit call of the paper
In short: (§2)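 For normalised area under the curve, growth curves were truncated at entry into stationary phase, integrated by the trapezoidal rule and divided against vehicle wells on the same plate. The curves came from strains passaged twice overnight without oxygen and then grown in mGAM in 96-well plates at a starting OD578 of 0.01. Each well held an approved-drug library compound at 20 μM with 1% DMSO, and OD578 was read hourly for 24 h in an anaerobic incubator. Values are medians of three biological replicates.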

P. vulgatus WT = test: as above
In short: as §2

[3] = system: S. enterica typhimurium WT; test: as above
In short: as §2

[4] = system: S. enterica typhimurium tolC KO; test: as above
In short: as §2

Measured: growth AUC normalised to DMSO control
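Wherever growth AUC normalised to DMSO control (median) is given: active when median AUC fell below 0.1.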

Cc1nnc(NS(=O)(=O)c2ccc(N)cc2)s1 [Sulfamethizole]
inactive: [1] 0.985 | Shigella flexneri 0.98 | Vibrio cholerae 0.978 | [2] 1.01 | P. vulgatus RND KO 1 | P. vulgatus WT 1 | [3] 0.978 | [4] 0.984

CC(CN(C)C)CN1c2ccccc2Sc2ccccc21 (centres undefined) [Trimeprazine tartrate]
inactive: [1] 0.988 | Shigella flexneri 0.952 | Vibrio cholerae 0.895 | [2] 0.999 | P. vulgatus RND KO 0.799 | P. vulgatus WT 0.792 | [3] 1 | [4] 0.972

CCC(=O)OCC(=O)[C@@]1(OC(=O)CC)[C@H](C)C[C@H]2[C@H]3[C@H]([C@@H](O)C[C@@]21C)[C@@]1(C)C=CC(=O)C=C1C[C@H]3Cl [Alclometasone dipropionate]
inactive: [1] 1 | Shigella flexneri 0.974 | Vibrio cholerae 0.999 | [2] 1.01 | P. vulgatus RND KO 1.03 | P. vulgatus WT 1.04 | [3] 1 | [4] 1

CN(C)CCC=C1c2ccccc2CCc2ccccc21 [Amitryptiline hydrochloride]
inactive: [1] 0.997 | Shigella flexneri 0.999 | Vibrio cholerae 0.905 | [2] 1.01 | P. vulgatus RND KO 0.993 | P. vulgatus WT 0.959 | [3] 0.998 | [4] 0.97

COC(=O)C1=C(C)NC(C)=C(C(=O)OC)C1c1ccccc1[N+](=O)[O-] [Nifedipine]
inactive: [1] 1 | Shigella flexneri 0.997 | Vibrio cholerae 0.971 | [2] 1 | P. vulgatus RND KO 0.987 | P. vulgatus WT 0.996 | [3] 1.01 | [4] 0.994

COc1ccc(C2CNC(=O)C2)cc1OC1CCCC1 (centres undefined) [Rolipram]
inactive: [1] 0.976 | Shigella flexneri 0.948 | Vibrio cholerae 0.945 | [2] 0.984 | P. vulgatus RND KO 1.01 | P. vulgatus WT 1.02 | [3] 1.01 | [4] 0.98

CCCCC(CC)CNC(=N)NC(=N)NCCCCCCNC(=N)NC(=N)NCC(CC)CCCC (centres undefined) [Alexidine dihydrochloride]
active: Shigella flexneri 0.833 | [2] 0.731 | P. vulgatus RND KO 0.0131 | P. vulgatus WT 0.00943
inactive: [1] 0.981 | Vibrio cholerae 0.924 | [3] 0.977 | [4] 0.964

Nc1ncnc2c1ncn2[C@@H]1O[C@H](CO)[C@@H](O)[C@@H]1O [Vidarabine]
inactive: [1] 0.988 | Shigella flexneri 0.984 | Vibrio cholerae 0.975 | [2] 0.829 | P. vulgatus RND KO 0.971 | P. vulgatus WT 0.977 | [3] 0.99 | [4] 0.995

COC(=O)CCc1ccc(OCC(O)CNC(C)C)cc1 (centres undefined) [Esmolol hydrochloride]
inactive: [1] 1.01 | Shigella flexneri 1.06 | Vibrio cholerae 1.06 | [2] 1 | P. vulgatus RND KO 1.05 | P. vulgatus WT 1.09 | [3] 1 | [4] 1.01

CC(NCCc1ccc(O)cc1)C(O)c1ccc(O)cc1 (centres undefined) [Ritodrine hydrochloride]
inactive: [1] 1.01 | Shigella flexneri 1.02 | Vibrio cholerae 0.999 | [2] 1 | P. vulgatus RND KO 1 | P. vulgatus WT 1.01 | [3] 1 | [4] 0.997

NC1CCN(c2nc3c(cc2F)c(=O)c(C(=O)O)cn3-c2ccc(F)cc2F)C1 (centres undefined) [Tosufloxacin hydrochloride]
active: [1] 0.00626 | Shigella flexneri 0.0173 | Vibrio cholerae 0.0443 | [2] 0.0355 | P. vulgatus RND KO 0.0157 | P. vulgatus WT 0.012 | [3] 0.00524 | [4] 0.00501

CCOC(=O)[N-]c1c[n+](N2CCOCC2)no1 [Molsidomine]
inactive: [1] 1.02 | Shigella flexneri 1.02 | Vibrio cholerae 1.03 | [2] 1.01 | P. vulgatus RND KO 0.999 | P. vulgatus WT 0.991 | [3] 1 | [4] 1.01

CC(=O)OCC(=O)[C@@]12OC(C)(C)O[C@@H]1C[C@H]1[C@@H]3C[C@H](F)C4=CC(=O)C=C[C@]4(C)[C@@]3(F)[C@@H](O)C[C@@]12C [Fluocinonide]
inactive: [1] 0.994 | Shigella flexneri 0.97 | Vibrio cholerae 0.973 | [2] 1.12 | P. vulgatus RND KO 0.967 | P. vulgatus WT 0.951 | [3] 1.01 | [4] 0.995

CN1CCCC(CC2c3ccccc3Sc3ccccc32)C1 (centres undefined) [Metixene hydrochloride]
inactive: [1] 0.987 | Shigella flexneri 1 | Vibrio cholerae 0.944 | [2] 1 | P. vulgatus RND KO 0.774 | P. vulgatus WT 0.704 | [3] 1.01 | [4] 0.923

CCCCC[C@H](O)/C=C/[C@H]1[C@H](O)CC(=O)[C@@H]1CCCCCCC(=O)O [Alprostadil]
inactive: [1] 0.992 | Shigella flexneri 0.989 | Vibrio cholerae 0.99 | [2] 0.999 | P. vulgatus RND KO 0.994 | P. vulgatus WT 1.01 | [3] 1 | [4] 1.01

COCCCOc1ccnc(C[S+]([O-])c2nc3ccccc3[nH]2)c1C (centres undefined) [Rabeprazole sodium salt]
inactive: [1] 1.01 | Shigella flexneri 1.04 | Vibrio cholerae 1.02 | [2] 1 | P. vulgatus RND KO 1.05 | P. vulgatus WT 1.01 | [3] 1 | [4] 0.889

CCn1cc(C(=O)O)c(=O)c2ccc(C)nc21 [Nalidixic acid sodium salt]
inactive: P. vulgatus RND KO 0.985 | P. vulgatus WT 0.969 | [3] 0.105
active: [1] 0.594 | Shigella flexneri 0.111 | Vibrio cholerae 0.035 | [2] 0.052 | [4] 0.0195

N[C@@H]1CONC1=O [D-cycloserine]
inactive: [1] 1.03 | Shigella flexneri 1.01 | Vibrio cholerae 1.02 | [2] 1.01 | P. vulgatus RND KO 0.972 | P. vulgatus WT 0.962 | [3] 0.994 | [4] 1

CCOC(=O)C1=C[C@]2(CC)CCCN3CCc4c(n1c1ccccc41)[C@@H]32 [Vinpocetine]
inactive: [1] 0.974 | Shigella flexneri 1.03 | Vibrio cholerae 0.904 | [2] 1.01 | P. vulgatus RND KO 1 | P. vulgatus WT 0.988 | [3] 1 | [4] 0.972

COc1cc(N)c(Cl)cc1C(=O)NC1CCN(CCCOc2ccc(F)cc2)CC1OC (centres undefined) [Cisapride]
inactive: [1] 1 | Shigella flexneri 1.01 | Vibrio cholerae 0.929 | [2] 0.989 | P. vulgatus RND KO 0.945 | P. vulgatus WT 0.941 | [3] 1 | [4] 0.947

CCc1oc2ccccc2c1C(=O)c1cc(Br)c(O)c(Br)c1 [Benzbromarone]
inactive: [1] 1.01 | Shigella flexneri 0.989 | Vibrio cholerae 0.989 | [2] 0.996 | P. vulgatus RND KO 0.57 | P. vulgatus WT 0.699 | [3] 1 | [4] 0.925

CC(Cc1cccc(C(F)(F)F)c1)NCCOC(=O)c1ccccc1 (centres undefined) [Benfluorex]
inactive: [1] 0.94 | Shigella flexneri 0.968 | [2] 1.01 | P. vulgatus RND KO 0.956 | P. vulgatus WT 0.975 | [3] 0.986 | [4] 0.98
active: Vibrio cholerae 0.869

COCCc1ccc(OCC(O)CNC(C)C)cc1 (stereo not drawn) [Metoprolol-(+)-tartrate salt]
inactive: [1] 0.996 | Shigella flexneri 0.977 | Vibrio cholerae 0.998 | [2] 0.996 | P. vulgatus RND KO 1.01 | P. vulgatus WT 1.03 | [3] 1 | [4] 1.01

Oc1ncnc2[nH]ncc12 [Allopurinol]
inactive: [1] 0.996 | Shigella flexneri 1.03 | Vibrio cholerae 1.02 | [2] 1 | P. vulgatus RND KO 1.03 | P. vulgatus WT 1.04 | [3] 0.999 | [4] 0.99

CCC[C@H](N[C@@H](C)C(=O)N1[C@H](C(=O)O)C[C@@H]2CCCC[C@@H]21)C(=O)OCC [Perindopril]
inactive: [1] 1.02 | Shigella flexneri 1.02 | Vibrio cholerae 0.963 | [2] 1.04 | P. vulgatus RND KO 1.03 | P. vulgatus WT 1.04 | [3] 1.01 | [4] 1

CC1(C)S[C@@H]2[C@H](NC(=O)[C@H](N)c3ccc(O)cc3)C(=O)N2[C@H]1C(=O)O [Amoxicillin]
active: [1] 0.00744 | Shigella flexneri 0.0257 | Vibrio cholerae 0.68 | [2] 0.0346 | P. vulgatus RND KO 0.0144 | P. vulgatus WT 0.0118 | [3] 0.00737 | [4] 0.00653

CC(=O)Nc1ccc(O)cc1 [Acetaminophen]
inactive: [1] 0.992 | Shigella flexneri 0.99 | Vibrio cholerae 0.997 | [2] 0.996 | P. vulgatus RND KO 1.02 | P. vulgatus WT 1.01 | [3] 1 | [4] 0.998

Oc1c(Cl)cc(Cl)c2cccnc12 [Chloroxine]
inactive: P. vulgatus RND KO 0.32 | [3] 0.969 | [4] 0.568
active: [1] 0.922 | Shigella flexneri 0.884 | Vibrio cholerae 0.0387 | [2] 0.652 | P. vulgatus WT 0.0729
